Screening data deposited in PubChem by several laboratories.
HIF-2a inh = inhibitors of HIF-2a; 786-0 RCC cells HIF-2a reporter, luciferase luminescence, overnight; inhibition, % at 18.8 µM; 360,000 compounds, 0.72% hits; AID 624352;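 active means inhibition of the luminescence signal of 40% or more relative to plate controls, in a single-dose primary screen at 18.75 µM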
KKLEB cytotox = counter-screen for CF NF-kB inhibitors: cytotoxicity. KKLEB CF airway cells viability, ATPlite luminescence, overnight; hits give low values; cells stimulated with P. aeruginosa culture filtrate. activity change (cytotoxicity), % at 5 µM. 360,000 compounds, 0.36% hits;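 active means corrected activity change at or below -50% at 5 µM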
Peg3 prom inh = reduces Peg3 promoter-driven luciferase expression in HeLa; HeLa PEG-Prom luciferase reporter, luminescence, overnight; inhibition, % at 20 µM; 360,000 compounds, 1.7% hits; AID 588405;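 active means inhibition of at least 50% at 20 µM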
CF NFkB block = blocks PAF-induced NF-kB reporter in cystic fibrosis cells; KKLEB NF-kB-GFP reporter, GFP fluorescence overnight; inhibition, % at 5 µM; 360,000 compounds, 0.86% hits;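 active means at least 50% inhibition at 5 µM, scaled per plate between neutral and stimulator controls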;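 further: PAF is a Pseudomonas aeruginosa culture filtrate used as stimulus; plate controls were PAF-stimulated DMSO wells for no effect and unstimulated DMSO wells for full effect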
Shn3 3UTR inh = reduces Shn3 3'UTR luciferase signal in osteoblasts; Clone20 osteoblast Shn3 3'UTR firefly luciferase, 24 h; 360,000 compounds, 0.52% hits; inhibition, % at 12.5 µM;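 active means mean inhibition of at least 75% with every replicate also reaching 75%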;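 further: 0% = median of neutral control wells and 100% = pilot-screen positive control compound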
MITF TRPM1 inh = inhibitors of MITF-driven TRPM1 promoter in melanoma cells. inhibition, % at 12.5 µM. 330,000 compounds, 0.83% hits. SK-MEL-5 TRPM1 promoter luciferase, 24 h. AID 488899;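 active means mean inhibition across replicates of 60% or more, whatever share of single replicates reaches that level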
Mdm2 MdmX conf = confirmation of inhibitors of human Mdm2/MdmX interaction, set 2 | shares compounds with HIF-2a inh | SaOS-2 split-luciferase Mdm2/MdmX complementation, luminescence | 740 compounds, 99% hits | inhibition, % at 8 µM;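 active means mean inhibition of the luminescence signal across two replicates at or above 26 percent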
Target sequence (O15151 whole entry, looked up): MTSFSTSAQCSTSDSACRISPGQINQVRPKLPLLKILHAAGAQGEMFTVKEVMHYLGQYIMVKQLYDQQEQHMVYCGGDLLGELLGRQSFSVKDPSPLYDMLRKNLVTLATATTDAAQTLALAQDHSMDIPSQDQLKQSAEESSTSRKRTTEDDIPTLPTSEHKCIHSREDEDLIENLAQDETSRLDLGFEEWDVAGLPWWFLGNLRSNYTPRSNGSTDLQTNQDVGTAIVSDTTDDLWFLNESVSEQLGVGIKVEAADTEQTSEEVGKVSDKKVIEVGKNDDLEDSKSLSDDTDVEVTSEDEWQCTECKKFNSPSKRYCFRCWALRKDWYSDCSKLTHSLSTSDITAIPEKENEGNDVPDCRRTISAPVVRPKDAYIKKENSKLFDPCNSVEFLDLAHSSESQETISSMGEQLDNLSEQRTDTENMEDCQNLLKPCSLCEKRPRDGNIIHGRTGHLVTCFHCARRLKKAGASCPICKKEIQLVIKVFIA
Target sequence (Q00987 whole entry, looked up): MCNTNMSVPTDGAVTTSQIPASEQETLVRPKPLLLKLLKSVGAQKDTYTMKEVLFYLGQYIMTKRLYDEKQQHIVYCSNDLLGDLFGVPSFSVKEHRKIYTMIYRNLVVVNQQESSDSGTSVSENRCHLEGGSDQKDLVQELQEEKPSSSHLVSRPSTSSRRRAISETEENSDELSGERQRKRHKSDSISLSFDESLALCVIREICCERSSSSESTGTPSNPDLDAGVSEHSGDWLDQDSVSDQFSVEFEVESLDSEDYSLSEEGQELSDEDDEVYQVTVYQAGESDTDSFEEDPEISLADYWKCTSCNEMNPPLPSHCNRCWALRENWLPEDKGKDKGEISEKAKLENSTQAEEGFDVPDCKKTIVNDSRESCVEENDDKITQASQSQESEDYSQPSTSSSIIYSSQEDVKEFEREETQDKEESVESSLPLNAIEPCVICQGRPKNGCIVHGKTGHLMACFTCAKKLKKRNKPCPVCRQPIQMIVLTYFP
HIF-2a conf = confirmation of HIF-2a inhibitors | 786-0 RCC cells, HIF-2a luciferase reporter luminescence, overnight | shares compounds with HIF-2a inh | 1,800 compounds, 56% hits | inhibition, % at 18.8 µM;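 active means mean inhibition across four replicates of at least 40 percent at the single tested concentration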
HIF-1a counter = HIF-1a inhibition counter-screen for HIF-2a hits; inhibition, % at 18.8 µM; MiaPaCa-2 HIF-1a luciferase reporter, desferoxamine, overnight; shares compounds with HIF-2a inh; 1,800 compounds, 72% hits;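 active means mean inhibition of the reporter signal across four replicates at the single tested dose of 50% or more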
* marks the source's active call; other numbers are inactive results; . = no result given. This is a sample that favours compounds with a hit; in the whole collection about 2.8% have one here.

SMILES	HIF-2a inh	KKLEB cytotox	Peg3 prom inh	CF NFkB block	Shn3 3UTR inh	MITF TRPM1 inh	HIF-2a conf	HIF-1a counter	others
CCN(CC)CCn1c2ccccc2c2nc3ccc([N+](=O)[O-])cc3cc21	-59	10	28	-68	-122	-12	.	.	Mdm2 MdmX conf=83*
CCOC(=O)COc1ccc(S(=O)(=O)N2CCN(c3ccccc3F)CC2)cc1	47*	5	9	6	16	3	13	-1
O=C(Nc1cccc(NC(=O)c2cc([N+](=O)[O-])ccc2Cl)n1)c1cc([N+](=O)[O-])ccc1Cl	84*	-13	93*	-6	43	32	25	102*	Mdm2 MdmX conf=100*
COc1ccc(C)cc1N1C(=N)/C(=C2/Nc3ccccc3S2)C(c2ccccc2)C1=O (stereo not given)	83*	0	91*	-6	53	3	-11	88*
Cc1ccc(C)c(CN2C(=O)c3ccccc3S(=O)c3ccc(C(=O)N4CCN(c5ccccn5)CC4)cc32)c1 (stereo not given)	8	-8	34	-1	22	10	.	.	Mdm2 MdmX conf=101*
Cc1ccc(NC(=O)c2ccc([N+](=O)[O-])o2)cc1S(=O)(=O)N1CCOCC1	55*	-5	102*	56*	60	84*	39	80*
CN(C)c1nc(C=C(C#N)C#N)c(Cl)n1-c1ccc(F)cc1	91*	-96*	110*	86*	97*	101*	92*	92*
COc1ccc(-n2ncc(Cl)c(Cl)c2=O)cc1	95*	-78*	105*	89*	98*	.	96*	107*	Mdm2 MdmX conf=102*
COc1ccc(CN2C(=O)CSCC2=O)cc1OC	13	-4	12	-4	-3	21	.	.
CCCCCCCNC(=O)C1(CC2CC(c3ccc(Cl)cc3)=NO2)CCN(C(=O)Cc2ccc(F)cc2)CC1 (stereo not given)	14	-23	19	15	9	-4	.	.
CCN1CSC(=S)N(Cc2ccccc2)C1	25	5	16	9	11	4	.	.
COc1cccc([C@@H]2CC=C(C(=O)O)[C@H](c3ccc(Br)cc3)N2S(=O)(=O)c2ccc(C)cc2)c1	23	19	3	-13	12	7	.	.
COc1ccc(NC(=S)NC(NC(=O)c2cccc(Cl)c2)C(Cl)(Cl)Cl)c([N+](=O)[O-])c1 (stereo not given)	-40	6	34	24	33	-13	.	.
Cc1ccc(/C=C2\SC(=S)N(CCCC(=O)Nc3ccc(O)cc3)C2=O)cc1	80*	1	-41	1	17	23	.	.	Mdm2 MdmX conf=57*
Cc1cc(=O)[nH]c(N=N/C(=N/Nc2ccccc2C)c2ccccc2)n1	-28	2	22	0	20	41	.	.	Mdm2 MdmX conf=84*
CC(=O)Nc1cccc(NC(=O)c2cc(-c3ccccn3)nc3ccc(Cl)cc23)c1	11	-1	7	-11	20	13	.	.
O=C1C(Cl)=C(N2CCN(Cc3ccccc3)CC2)C(=O)N1Cc1ccccc1	40*	-8	44	10	35	4	2	26
Cc1ccc(-n2[nH]c(C)c(/C=N/Nc3ccc([N+](=O)[O-])cc3[N+](=O)[O-])c2=O)cc1C	-6	-30	15	44	1	13	.	.
Cc1[nH]c2ccccc2c1C(=O)CSc1ccccc1	-172	0	-126	-4	-55	-14	.	.
N#Cc1ccccc1COc1ccc(/C=C/C(=O)O)cc1	87*	-6	10	3	42	55	89*	56*
Cc1ccc(N(NC(=O)C(O)(c2ccccc2)c2ccccc2)C(=O)CCl)cc1	50*	-66*	103*	58*	3	29	32	99*	Mdm2 MdmX conf=102*
COc1ccccc1-n1nnnc1SCC(=O)N1CCCC1=O	2	-19	-2	1	6	-2	.	.
